# Results published in PMC5540273 (PLoS ONE, 2017).
# Like-named read-outs stand apart in the source and are kept apart here.
# Legend:
# STK36 = details: concentration: 1 μM, replicates: in singlicate; n = 1
# STK39 = details: concentration: 1 μM, replicates: in singlicate; n = 1
# SYK = details: n = 1
# SgK110 = details: concentration: 1 μM, replicates: in singlicate; n = 1
# TAK1 = system: T1, TAK1; details: concentration: 1 μM, replicates: in singlicate; n = 1
# T1 construct: gene MAP3K7
# TAOK1 = details: concentration: 1 μM, replicates: in singlicate; n = 1
# TAOK2 = details: concentration: 1 μM, replicates: in singlicate; n = 1
# TAOK3 = details: concentration: 1 μM, replicates: in singlicate; n = 1
# TBK1 = details: concentration: 1 μM, replicates: in singlicate; n = 1
# TEC = details: concentration: 1 μM, replicates: in singlicate; n = 1
# TESK1 = details: concentration: 1 μM, replicates: in singlicate; n = 1
# TGFBR1 = details: concentration: 1 μM, replicates: in singlicate; n = 1
# TGFBR2 = details: concentration: 1 μM, replicates: in singlicate; n = 1
# TIE1 = details: concentration: 1 μM, replicates: in singlicate; n = 1
# TIE2 = system: T2, TIE2; details: concentration: 1 μM, replicates: in singlicate; n = 1
# T2 construct: gene TEK
# TLK1 = details: concentration: 1 μM, replicates: in singlicate; n = 1
# TLK2 = details: concentration: 1 μM, replicates: in singlicate; n = 1
# TNIK = details: concentration: 1 μM, replicates: in singlicate; n = 1
# TNK1 = details: concentration: 1 μM, replicates: in singlicate; n = 1
# TNK2 = details: concentration: 1 μM, replicates: in singlicate; n = 1
# [1] = concentration: 1 μM, replicates: in singlicate
# 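Also: KINOMEscan kinase panel screen.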
smiles,measurement,setting,value
Cc1ccc(-c2ccc3occ(-c4ccc(S(C)=O)cc4)c3c2)nn1 (centres unmarked),%Inh,STK36,0%
same,%Inh,STK39,0%
same,%Inh,SYK; [1],5%
same,%Inh,SgK110,0%
same,%Inh,TAK1,0%
same,%Inh,TAOK1,0%
same,%Inh,TAOK2,0%
same,%Inh,TAOK3,0%
same,%Inh,TBK1,47%
same,%Inh,TEC,0%
same,%Inh,TESK1,0%
same,%Inh,TGFBR1,0%
same,%Inh,TGFBR2,18%
same,%Inh,TIE1,0%
same,%Inh,TIE2,15%
same,%Inh,TLK1,0%
same,%Inh,TLK2,38%
same,%Inh,TNIK,0%
same,%Inh,TNK1,0%
same,%Inh,TNK2,0%
Cn1cc(-c2ccc3c(c2)CCN3C(=O)Cc2cc(F)cc(F)c2F)c2c(N)ncnc21 [GSK2634140],%Inh,STK36,0%
same,%Inh,STK39,0%
same,%Inh,SYK; [1],41%
same,%Inh,SgK110,0%
same,%Inh,TAK1,48%
same,%Inh,TAOK1,0%
same,%Inh,TAOK2,0%
same,%Inh,TAOK3,0%
same,%Inh,TBK1,17%
same,%Inh,TEC,0%
same,%Inh,TESK1,22%
same,%Inh,TGFBR1,10%
same,%Inh,TGFBR2,0%
same,%Inh,TIE1,76%
same,%Inh,TIE2,52%
same,%Inh,TLK1,3%
same,%Inh,TLK2,0%
same,%Inh,TNIK,5%
same,%Inh,TNK1,8%
same,%Inh,TNK2,7%
Cc1cc(-c2c(-c3ccc(F)cc3)ncn2CCCN2CCOCC2)nc(N)n1 [SB-222517],%Inh,STK36,18%
same,%Inh,STK39,7%
same,%Inh,SYK; [1],26%
same,%Inh,SgK110,40%
same,%Inh,TAK1,3%
same,%Inh,TAOK1,0%
same,%Inh,TAOK2,38%
same,%Inh,TAOK3,0%
same,%Inh,TBK1,42%
same,%Inh,TEC,0%
same,%Inh,TESK1,14%
same,%Inh,TGFBR1,0%
same,%Inh,TGFBR2,0%
same,%Inh,TIE1,27%
same,%Inh,TIE2,20%
same,%Inh,TLK1,0%
same,%Inh,TLK2,34%
same,%Inh,TNIK,0%
same,%Inh,TNK1,26%
same,%Inh,TNK2,0%
COC(=O)Nc1nc2ccc(Oc3ccc(CC(=O)Nc4cc(C(F)(F)F)ccc4F)cc3)cc2[nH]1 [GW680903],%Inh,STK36,7%
same,%Inh,STK39,0%
same,%Inh,SYK; [1],0%
same,%Inh,SgK110,0%
same,%Inh,TAK1,0%
same,%Inh,TAOK1,0%
same,%Inh,TAOK2,0%
same,%Inh,TAOK3,0%
same,%Inh,TBK1,4%
same,%Inh,TEC,0%
same,%Inh,TESK1,17%
same,%Inh,TGFBR1,17%
same,%Inh,TGFBR2,0%
same,%Inh,TIE1,94%
same,%Inh,TIE2,36%
same,%Inh,TLK1,14%
same,%Inh,TLK2,0%
same,%Inh,TNIK,0%
same,%Inh,TNK1,0%
same,%Inh,TNK2,17%
O=C(O)C(F)(F)F.O=c1[nH]ccc2nc(N[C@@H]3CCNC3)nc(Nc3ccc4c(c3)S(=O)(=O)CC4)c12 [GSK2181306],%Inh,STK36,20%
same,%Inh,STK39,84%
same,%Inh,SYK; [1],87%
same,%Inh,SgK110,10%
same,%Inh,TAK1,99.3%
same,%Inh,TAOK1,90.3%
same,%Inh,TAOK2,60%
same,%Inh,TAOK3,94.9%
same,%Inh,TBK1,68%
same,%Inh,TEC,0%
same,%Inh,TESK1,0%
same,%Inh,TGFBR1,0%
same,%Inh,TGFBR2,0%
same,%Inh,TIE1,0%
same,%Inh,TIE2,0%
same,%Inh,TLK1,94.6%
same,%Inh,TLK2,98.5%
same,%Inh,TNIK,98%
same,%Inh,TNK1,31%
same,%Inh,TNK2,3%
Cc1cccc(Nc2nc(N[C@H]3CCCC[C@H]3N)ncc2C(N)=O)c1.Cl [GSK986310],%Inh,STK36,58%
same,%Inh,STK39,12%
same,%Inh,SYK; 1 µM,99.4%
same,%Inh,SgK110,55%
same,%Inh,TAK1,90.3%
same,%Inh,TAOK1,32%
same,%Inh,TAOK2,0%
same,%Inh,TAOK3,3%
same,%Inh,TBK1,17%
same,%Inh,TEC,23%
same,%Inh,TESK1,22%
same,%Inh,TGFBR1,0%
same,%Inh,TGFBR2,0%
same,%Inh,TIE1,15%
same,%Inh,TIE2,0%
same,%Inh,TLK1,17%
same,%Inh,TLK2,7%
same,%Inh,TNIK,74%
same,%Inh,TNK1,33%
same,%Inh,TNK2,31%
CCNC(=O)/C=C/c1n[nH]c2cc(Sc3ccccc3C(=O)NC)ccc12,%Inh,STK36,35%
same,%Inh,STK39,0%
same,%Inh,SYK; [1],20%
same,%Inh,SgK110,15%
same,%Inh,TAK1,26%
same,%Inh,TAOK1,0%
same,%Inh,TAOK2,0%
same,%Inh,TAOK3,8%
same,%Inh,TBK1,13%
same,%Inh,TEC,0%
same,%Inh,TESK1,10%
same,%Inh,TGFBR1,5%
same,%Inh,TGFBR2,0%
same,%Inh,TIE1,59%
same,%Inh,TIE2,20%
same,%Inh,TLK1,12%
same,%Inh,TLK2,0%
same,%Inh,TNIK,57%
same,%Inh,TNK1,67%
same,%Inh,TNK2,27%
Nc1cccc(-c2ccc3c(N)n[nH]c3c2)c1 [GSK2193613],%Inh,STK36,0%
same,%Inh,STK39,0%
same,%Inh,SYK; [1],22%
same,%Inh,SgK110,0%
same,%Inh,TAK1,0%
same,%Inh,TAOK1,69%
same,%Inh,TAOK2,4%
same,%Inh,TAOK3,29%
same,%Inh,TBK1,0%
same,%Inh,TEC,0%
same,%Inh,TESK1,29%
same,%Inh,TGFBR1,0%
same,%Inh,TGFBR2,0%
same,%Inh,TIE1,6%
same,%Inh,TIE2,0%
same,%Inh,TLK1,3%
same,%Inh,TLK2,0%
same,%Inh,TNIK,93.2%
same,%Inh,TNK1,0%
same,%Inh,TNK2,13%
O=C1NC(=O)C(c2ccccc2Cl)=C1Nc1cccc(Cl)c1 [SB-342409],%Inh,STK36,0%
same,%Inh,STK39,9%
same,%Inh,SYK; [1],0%
same,%Inh,SgK110,0%
same,%Inh,TAK1,0%
same,%Inh,TAOK1,0%
same,%Inh,TAOK2,0%
same,%Inh,TAOK3,11%
same,%Inh,TBK1,7%
same,%Inh,TEC,13%
same,%Inh,TESK1,20%
same,%Inh,TGFBR1,4%
same,%Inh,TGFBR2,71%
same,%Inh,TIE1,7%
same,%Inh,TIE2,0%
same,%Inh,TLK1,68%
same,%Inh,TLK2,50%
same,%Inh,TNIK,0%
same,%Inh,TNK1,12%
same,%Inh,TNK2,18%
O=C(Nc1n[nH]c2nc(-c3ccccc3O)ccc12)C1CC1 [SB-711880],%Inh,STK36,0%
same,%Inh,STK39,0%
same,%Inh,SYK; [1],0%
same,%Inh,SgK110,0%
same,%Inh,TAK1,9%
same,%Inh,TAOK1,9%
same,%Inh,TAOK2,0%
same,%Inh,TAOK3,0%
same,%Inh,TBK1,27%
same,%Inh,TEC,63%
same,%Inh,TESK1,0%
same,%Inh,TGFBR1,0%
same,%Inh,TGFBR2,0%
same,%Inh,TIE1,16%
same,%Inh,TIE2,0%
same,%Inh,TLK1,22%
same,%Inh,TLK2,0%
same,%Inh,TNIK,79%
same,%Inh,TNK1,20%
same,%Inh,TNK2,0%
